High-throughput results from PubChem.
BJeLR viab HTS – lowers viability of BJeLR cells. 30,000 compounds, 0.64% hits. BJeLR fibroblasts viability, CellTiterGlo ATP luminescence, 48 h; HRASV12, hTERT and SV40 LT/ST transformed. viability loss activity score, % (test concentration not listed). AID 2275; in the data active = viability loss activity score above about 50%; inconclusive = no clear call, values can overlap the other calls; inactive = below about 35%;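 note: higher score means fewer live cells and less ATP luminescence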
YB-1 expr inh – YB-1 expression inhibition. U2OS, qRT-PCR YB-1 vs CDIP delta delta Cp, 16 h; hits give high values; zero = DMSO, each unit about twofold. delta delta Cp (YB-1 minus CDIP) (concentration not given with the values). 30,000 compounds, 0.37% hits;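 active = delta delta Cp rounded down to an integer at or above 3, about 3 SD of DMSO wells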;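 note: higher means less YB-1 transcript or more CDIP transcript relative to DMSO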
MITF inhib – blocks MITF activity. TRPM1 promoter luciferase, luminescence, 24 h. inhibition, % (test concentration not listed). 37,000 compounds, 0.28% hits; in the data active = inhibition above about 85%; inconclusive = no clear call, values can overlap the other calls; inactive = below about 68%;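 note: human melanocyte line stably carrying TRPM1 promoter luciferase reporter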
ROS inducer – cancer cell ROS induction | U2OS ROS induction, H2DCF-DA fluorescence | ROS induction (% of piperlongumine), % at 10 µM | 46,000 compounds, 2% hits; in the data active = ROS induction above about 79%, passing the limit was not always enough; inconclusive = no clear call, values can overlap the other calls;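 note: 0% = DMSO vehicle median and 100% = reference compound median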
* = called active by the depositor; ? = inconclusive; · = no result given. The list is not random: actives were taken first. Their share in the collection is about 2.5%.

SMILES	BJeLR viab HTS	YB-1 expr inh	MITF inhib	ROS inducer
CCOC(=O)c1ccc(Nc2c(C(=O)OCC)cnc3ccccc23)cc1	4	·	·	99*
COc1ccc(NC(=O)N(C)C[C@H]2Oc3ccc(NC(=O)NC4CCCCC4)cc3CC(=O)N([C@H](C)CO)C[C@H]2C)cc1	·	0.012	-3	83*
CCOC(=O)C1=C(C)NC(SCc2ccc(C(=O)O)cc2)=NC1c1ccc(OCC)cc1 (stereo not given)	2	·	·	·
C/C=C/[C@H](CC(=O)N1Cc2ccccc2C[C@H]1CO)[Si](C)(C)c1ccc(OC)cc1	·	0.29	·	94*
COc1ccc(/C=C/C(=O)OC2CCCCC2)cc1	-2	-0.018	-79	28
C[C@@H]1CN([C@@H](C)CO)C(=O)c2cc(NS(=O)(=O)c3ccccc3)ccc2O[C@H]1CN(C)Cc1ccc(C(F)(F)F)cc1	9	0.05	-10	82*
Cc1cccc(NC(=O)Cn2c(=O)n(CCC(=O)NCc3ccco3)c(=O)c3ccccc32)c1	1	·	·	·
O=C(CSc1oc(-c2ccco2)nc1S(=O)(=O)c1ccc(Cl)cc1)NC1CCCCC1	0	·	·	·
COc1ccc(OC)c(NC(=O)COc2ccc3c(=O)c(Oc4ccccc4Br)coc3c2)c1	·	·	95*	·
Oc1cc(O)cc(/C=C/c2ccc(O)c(O)c2)c1	-10	-0.071	94*	7
O=C(CCCn1ncn2c(cc3occc32)c1=O)NCCc1ccccc1	1	·	·	8
C[C@@H]1CN([C@@H](C)CO)C(=O)c2cccc(NC(=O)c3cnccn3)c2O[C@H]1CN(C)Cc1ccc(Cl)c(Cl)c1	-4	0.25	36	87*
CC(C)(C)C(=O)Cn1nnc(-c2cccc(C(F)(F)F)c2)n1	2	·	·	-3
COCCOC(=O)N1C(=O)[C@@]2(c3ccccc31)[C@H](C(N)=O)[C@H]1C(=O)O[C@H](c3ccccc3)[C@H](c3ccccc3)N1[C@@H]2c1ccccc1OCCO	·	-0.25	·	73
COc1ccc2[nH]c(C)c(CCNS(=O)(=O)c3c(C)[nH]c(=O)[nH]c3=O)c2c1	0	·	·	-2
Cc1ccc(C)c(S(=O)(=O)Nc2ccc3oc4c(c3c2)CC(C(C)(C)C)CC4)c1 (stereo not given)	3	·	·	·
C[C@@H]1CN([C@H](C)CO)C(=O)Cc2cc(NS(=O)(=O)c3cccs3)ccc2O[C@H]1CN(C)Cc1ccc(-c2ccccc2)cc1	·	-0.3	11	96*
C[C@H]1CN([C@@H](C)CO)C(=O)c2cc(NC(=O)CCN3CCOCC3)ccc2O[C@H]1CN(C)S(=O)(=O)c1ccccc1	2	-0.1	7	-6
C[C@H](CO)N1C[C@H](C)[C@H](CN(C)Cc2ccccc2)Oc2c(NC(=O)c3nc4ccccc4s3)cccc2C1=O	6	0.36	-1	22
CC(C)NC(=O)Nc1ccc2c(c1)CC(=O)N([C@H](C)CO)C[C@@H](C)[C@@H](CN(C)Cc1ccc(Oc3ccccc3)cc1)O2	·	-0.16	20	129*
CN(C)c1nc(Cl)nc(N(C#N)CN2C(=O)c3ccccc3C2=O)n1	-3	0.22	-4	168*
COc1ccc(C[C@H](N)C(=O)N[C@@H]2[C@@H](CO)OC(n3cnc4c(N(C)C)ncnc43)[C@@H]2O)cc1 (stereo not given in full)	2	0.076	106*	-4
Cc1ccc(Cc2nnc(C(=O)NCCC3=CCCCC3)o2)cc1	3	·	·	·
CC1CC(=O)c2c(ccc3c2C(=O)c2c(O[C@@H]4O[C@@H](C)[C@H](O)[C@@H](O)[C@H]4O)cccc2C3=O)C1 (stereo not given in full)	5	-0.46	10	-2
CCCNC(=O)C1CCN(c2nn3c(=O)cc(C)nc3s2)CC1	-4	·	·	-8
SMILES	BJeLR viab HTS	YB-1 expr inh	MITF inhib	ROS inducer
O=C(C1CCCO1)N1N=C(c2c(-c3ccccc3)c3cc(Cl)ccc3[nH]c2=O)CC1c1ccco1 (stereo not given)	·	·	8	178*
N#C/C(=C\N1CCC(n2cccc2)CC1)S(=O)(=O)c1ccccn1	-1	·	·	-11
C[C@H](CO)N1C[C@H](C)[C@H](CN(C)C(=O)Nc2ccc(F)cc2)Oc2ncc(/C=C/c3ccccc3)cc2C1=O	·	-0.39	·	90*
COc1ccc(-n2nc(C(=O)N(C)c3ccccc3)c3c4ccccc4n(C)c3c2=O)cc1	-5	·	·	·
C[C@@H]1O[C@@H](Oc2cc(O)c3c(=O)c(-c4ccc(O)cc4)coc3c2)[C@H](O)[C@H](O)[C@H]1O	10	3.9*	-19	7
COc1ccc(C#Cc2cnc3c(c2)C(=O)N([C@H](C)CO)C[C@H](C)[C@H](CN(C)S(=O)(=O)c2ccc(C)cc2)O3)cc1OC	·	0.27	·	140*
COc1ccc(CN(C)C[C@@H]2Oc3ccc(NC(=O)NC4CCCCC4)cc3CC(=O)N([C@@H](C)CO)C[C@@H]2C)cc1	·	-0.34	5	-1
CCOc1cc(/C=C2\SC(=O)N(Cc3ccc(F)cc3)C2=O)ccc1O	-7	·	·	10
N#CCCN(/N=C/c1ccccc1)C1=NS(=O)(=O)c2ccccc21	2	-0.07	-3	128*
Cc1ccccc1NC(=S)N1CCC(N(C)C(C)C)CC1	-5	·	·	-4
O=C1/C(=C/c2cccc(F)c2)CS/C1=C\c1cccc(F)c1	1	·	·	·
COc1ccc(OC)c(NC(=O)COc2ccc3c(C)cc(=O)oc3c2)c1	·	·	-22	3
O=C(NO)c1cccc(C(=O)N/N=C/c2cc(O)ccc2O)c1	·	-1.1	·	107*
Nc1ccc(-n2cnnn2)cc1	-8	·	·	-13
C[C@@H]1CCCCO[C@@H](CN(C)C)[C@@H](C)CN([C@H](C)CO)C(=O)c2cc(NS(=O)(=O)c3ccc(F)cc3)ccc2O1	·	0.19	-13	-5
N#Cc1c(-c2ccccc2)cc(-c2ccccc2)nc1SCC(O)CS(=O)Cc1ccccc1 (stereo not given)	-5	·	·	144*
COc1ccc(S(=O)(=O)N(C)C[C@@H]2OCCCC[C@@H](C)Oc3ccc(NS(=O)(=O)c4cccs4)cc3C(=O)N([C@H](C)CO)C[C@@H]2C)cc1	·	0.63	15	115*
CCc1ccc2nc(N3CCC(C(=O)NC4CCCCC4)CC3)sc2c1	-2	·	·	18
O=c1oc(Cl)c(Cl)c2ccccc12	55*	0.19	46	45
O=C(Nc1ccc(-c2nc3ccccc3s2)cc1)c1cccc(F)c1	-2	·	·	-1
CC(C)CC(NC(=O)C1CCCCC1)C(=O)N1CCN(c2ccccc2F)CC1 (stereo not given)	1	·	·	·
COCCOC(=O)N1C(=O)[C@@]2(c3ccccc31)[C@H](c1ccccc1OCCO)N1[C@H](c3ccccc3)[C@H](c3ccccc3)OC(=O)[C@H]1[C@@H]2C(=O)NC[C@H](O)c1ccccc1	·	-0.49	·	348*
Cc1cc(C)nc(/N=C2\NC(=O)CC(C(=O)O)N2c2ccc(F)c(Cl)c2)n1 (stereo not given)	·	·	-5	2
N#Cc1ccc(CSc2nc(-c3cccs3)c3c(c2C(=O)O)CCCC3)cc1	-2	0.35	-8	23
